Measured values as given in PubChem BioAssay (NCI).
The panel holds about 83,000 compounds, 20% with a hit somewhere; the sample as a whole holds those more often.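 How to read the values: 0–100, growth inhibition (40 = 60% inhibited); 0, no net growth; -100 to 0, cell death (-40 = 40% of starting cells died; -100 = all dead).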 The source made the active and inactive calls. How the source made its calls: active means growth percent below 10; inactive means the rest.

What was measured:
Assay in all cases: NCI-60 one-dose screen, 48 h (100 = growth as untreated, 0 = no growth, -100 = all killed)
Settings in all cases: 10 µM unless noted
SR leukemia = tested on: SR leukemia
RPMI-8226 leukemia = tested on: RPMI-8226 leukemia
OVCAR-8 ovarian = tested on: OVCAR-8 ovarian
OVCAR-5 ovarian = tested on: OVCAR-5 ovarian
OVCAR-4 ovarian = tested on: OVCAR-4 ovarian
IGROV1 ovarian = tested on: IGROV1 ovarian
OVCAR-3 ovarian = tested on: OVCAR-3 ovarian
HS 578T breast = tested on: HS 578T breast
NCI/ADR-RES ovarian = tested on: NCI/ADR-RES ovarian
T-47D breast = tested on: T-47D breast
BT-549 breast = tested on: BT-549 breast
MDA-MB-435 melanoma = tested on: MDA-MB-435 melanoma
SW-620 colon = tested on: SW-620 colon
MCF7 breast = tested on: MCF7 breast
HCT-116 colon = tested on: HCT-116 colon
HCC-2998 colon = tested on: HCC-2998 colon
KM12 colon = tested on: KM12 colon
MDA-MB-468 breast = tested on: MDA-MB-468 breast
SK-OV-3 ovarian = tested on: SK-OV-3 ovarian

Measured: growth

CCCCSc1nc(NCCc2c[nH]c3ccccc23)c(C#N)c(-c2ccccc2)n1
inactive: RPMI-8226 leukemia 14.1% | OVCAR-8 ovarian 49.2% | OVCAR-5 ovarian 82.7% | OVCAR-4 ovarian 62.2% | IGROV1 ovarian 96% | OVCAR-3 ovarian 55.9% | HS 578T breast 39.6% | NCI/ADR-RES ovarian 22.9% | BT-549 breast 70.2% | MDA-MB-435 melanoma 49.2% | HCC-2998 colon 16.3%
active: SR leukemia 2.16% | T-47D breast -0.0859% | SW-620 colon 4.59% | MCF7 breast 3.23% | HCT-116 colon 4.22% | KM12 colon 7.79% | MDA-MB-468 breast 3.04%

Cc1ccc2c(N)c(C(=O)Nc3ccc(-c4ccccc4)cc3)sc2n1
inactive: SR leukemia 43.1% | RPMI-8226 leukemia 49.2% | OVCAR-8 ovarian 73.4% | OVCAR-5 ovarian 71% | OVCAR-4 ovarian 47.3% | SK-OV-3 ovarian 60.3% | IGROV1 ovarian 72.5% | OVCAR-3 ovarian 79.1% | NCI/ADR-RES ovarian 50.5% | T-47D breast 29.5% | BT-549 breast 53.2% | MDA-MB-435 melanoma 69.1% | MCF7 breast 43.2% | HCT-116 colon 29.5% | HCC-2998 colon 101% | KM12 colon 77.3% | MDA-MB-468 breast 17.8%

O=C(N/N=C/c1ccc(-c2ccc(O)cc2)s1)c1[nH]c2ccc(Br)cc2c1-c1ccccc1
active: SR leukemia -22.4% | RPMI-8226 leukemia -8.25% | NCI/ADR-RES ovarian -27.4% | BT-549 breast -12.1% | MDA-MB-435 melanoma 2.37% | MCF7 breast 6.81% | HCT-116 colon 1.35% | KM12 colon 7.71% | MDA-MB-468 breast 5.96%
inactive: OVCAR-8 ovarian 25.1% | OVCAR-5 ovarian 18.7% | OVCAR-4 ovarian 20.3% | SK-OV-3 ovarian 31.6% | IGROV1 ovarian 12.9% | OVCAR-3 ovarian 21.4% | T-47D breast 12.4%

CC1=C(C(=O)c2ccccc2)C(c2ccc(-n3cncn3)cc2)n2c(nc3ccccc32)N1 (configuration not stated)
inactive: SR leukemia 76.9% | RPMI-8226 leukemia 63.4% | OVCAR-8 ovarian 91.4% | OVCAR-5 ovarian 97.3% | OVCAR-4 ovarian 71.8% | SK-OV-3 ovarian 79.3% | IGROV1 ovarian 83.1% | OVCAR-3 ovarian 107% | NCI/ADR-RES ovarian 85.6% | T-47D breast 83.6% | BT-549 breast 67.4% | MDA-MB-435 melanoma 94% | MCF7 breast 66.7% | HCT-116 colon 73% | KM12 colon 94.6% | MDA-MB-468 breast 95.6%

COc1ccc(/C=C/c2nc3ccccc3n3c(-c4ccc(Cl)cc4)nnc23)cc1
inactive: SR leukemia 60.1% | RPMI-8226 leukemia 81.4% | OVCAR-8 ovarian 92.7% | OVCAR-5 ovarian 102% | OVCAR-4 ovarian 81% | IGROV1 ovarian 66.8% | OVCAR-3 ovarian 99% | HS 578T breast 96.2% | NCI/ADR-RES ovarian 94.4% | T-47D breast 80.6% | BT-549 breast 114% | MDA-MB-435 melanoma 96.1% | SW-620 colon 99.2% | MCF7 breast 73.1% | HCT-116 colon 88.3% | HCC-2998 colon 110% | KM12 colon 93.1% | MDA-MB-468 breast 106%

CCN(CC)c1ccnc(CNCCSC(c2ccccc2)(c2ccccc2)c2ccc(OC)cc2)c1
active: SR leukemia -49.4% | RPMI-8226 leukemia -55.9% | OVCAR-8 ovarian -78.6% | OVCAR-5 ovarian -11.9% | IGROV1 ovarian -2.91% | OVCAR-3 ovarian -43% | HS 578T breast -33.2% | NCI/ADR-RES ovarian -64.5% | T-47D breast -15.8% | BT-549 breast -25.4% | MDA-MB-435 melanoma -63.8% | SW-620 colon -66.6% | MCF7 breast -50.8% | HCT-116 colon -78.6% | HCC-2998 colon -80.5% | KM12 colon -49.8% | MDA-MB-468 breast -64.1%
inactive: OVCAR-4 ovarian 14.1%

O=C(NNc1ccccc1)n1c(=O)c2ccccc2c(=O)n1-c1ccccc1
inactive: SR leukemia 80.8% | RPMI-8226 leukemia 102% | OVCAR-8 ovarian 96.7% | OVCAR-5 ovarian 96.1% | OVCAR-4 ovarian 97.6% | IGROV1 ovarian 96.4% | OVCAR-3 ovarian 104% | NCI/ADR-RES ovarian 98.3% | T-47D breast 87.9% | BT-549 breast 90% | MDA-MB-435 melanoma 97.8% | MCF7 breast 88.3% | HCT-116 colon 79.2% | HCC-2998 colon 108% | KM12 colon 93.3% | MDA-MB-468 breast 99%

O=c1onc(-c2cc3ccccc3nc2Cl)n1-c1cccc2ccccc12
inactive: SR leukemia 16.8% | RPMI-8226 leukemia 40.6% | OVCAR-8 ovarian 51.4% | OVCAR-4 ovarian 38.6% | SK-OV-3 ovarian 34.4% | IGROV1 ovarian 61.8% | OVCAR-3 ovarian 64% | HS 578T breast 30% | NCI/ADR-RES ovarian 15.2% | BT-549 breast 28.5% | SW-620 colon 29.7% | MCF7 breast 21.4% | HCT-116 colon 40.2% | HCC-2998 colon 71.1% | KM12 colon 44.2%
active: T-47D breast 3.09% | MDA-MB-435 melanoma -11.8% | MDA-MB-468 breast -25.2%
